Experimental data published in PubChem BioAssay.
Calls of active or inactive are those of the source.

Columns and labels:
[1] = binders of probe aFSTL3 on microarray, primary screen, stem cell growth factor project, biochemical, small-molecule microarray, fluorescence 635/667 (AID 1064); conditions: higher = more signal;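 also: measures binding of the biotinylated anti-FSTL3 antibody to printed compounds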
[2] = binders from COS7 lysate, DM2A8 probe, primary screen, torsin A project, cell lysate, small-molecule microarray, fluorescence 635/667 (AID 1065); conditions: higher = more signal, COS7 lysate expressing mutant human TOR1A
[3] = binders of probe aFGF2 on microarray, primary screen, stem cell growth factor project, biochemical, small-molecule microarray, fluorescence 635/667 (AID 1067); conditions: higher = more signal;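 also: measures binding of biotinylated aFGF2 protein to printed compounds on slides; z-score merges feature fluorescence and signal-to-noise across triplicate slides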
[4] = binders of probe aFGF10 on microarray, primary screen, stem cell growth factor project, biochemical, small-molecule microarray, fluorescence 635/667 (AID 1071); conditions: higher = more signal;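 also: score merges 667 nm spot intensity and signal to noise from triplicate slides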
[5] = molecular target: Neurogenic locus notch homolog protein 2 (Homo sapiens) (UniProt Q04721); assay: Notch2 binders on small-molecule microarrays, primary screen, biochemical, small-molecule microarray, 635 nm fluorescence, stem cell growth factors (AID 1073); conditions: Notch2 binding, higher = more signal
Neurogenic locus notch homolog protein 2 (Homo sapiens), sequence (Q04721 whole entry, looked up, canonical isoform): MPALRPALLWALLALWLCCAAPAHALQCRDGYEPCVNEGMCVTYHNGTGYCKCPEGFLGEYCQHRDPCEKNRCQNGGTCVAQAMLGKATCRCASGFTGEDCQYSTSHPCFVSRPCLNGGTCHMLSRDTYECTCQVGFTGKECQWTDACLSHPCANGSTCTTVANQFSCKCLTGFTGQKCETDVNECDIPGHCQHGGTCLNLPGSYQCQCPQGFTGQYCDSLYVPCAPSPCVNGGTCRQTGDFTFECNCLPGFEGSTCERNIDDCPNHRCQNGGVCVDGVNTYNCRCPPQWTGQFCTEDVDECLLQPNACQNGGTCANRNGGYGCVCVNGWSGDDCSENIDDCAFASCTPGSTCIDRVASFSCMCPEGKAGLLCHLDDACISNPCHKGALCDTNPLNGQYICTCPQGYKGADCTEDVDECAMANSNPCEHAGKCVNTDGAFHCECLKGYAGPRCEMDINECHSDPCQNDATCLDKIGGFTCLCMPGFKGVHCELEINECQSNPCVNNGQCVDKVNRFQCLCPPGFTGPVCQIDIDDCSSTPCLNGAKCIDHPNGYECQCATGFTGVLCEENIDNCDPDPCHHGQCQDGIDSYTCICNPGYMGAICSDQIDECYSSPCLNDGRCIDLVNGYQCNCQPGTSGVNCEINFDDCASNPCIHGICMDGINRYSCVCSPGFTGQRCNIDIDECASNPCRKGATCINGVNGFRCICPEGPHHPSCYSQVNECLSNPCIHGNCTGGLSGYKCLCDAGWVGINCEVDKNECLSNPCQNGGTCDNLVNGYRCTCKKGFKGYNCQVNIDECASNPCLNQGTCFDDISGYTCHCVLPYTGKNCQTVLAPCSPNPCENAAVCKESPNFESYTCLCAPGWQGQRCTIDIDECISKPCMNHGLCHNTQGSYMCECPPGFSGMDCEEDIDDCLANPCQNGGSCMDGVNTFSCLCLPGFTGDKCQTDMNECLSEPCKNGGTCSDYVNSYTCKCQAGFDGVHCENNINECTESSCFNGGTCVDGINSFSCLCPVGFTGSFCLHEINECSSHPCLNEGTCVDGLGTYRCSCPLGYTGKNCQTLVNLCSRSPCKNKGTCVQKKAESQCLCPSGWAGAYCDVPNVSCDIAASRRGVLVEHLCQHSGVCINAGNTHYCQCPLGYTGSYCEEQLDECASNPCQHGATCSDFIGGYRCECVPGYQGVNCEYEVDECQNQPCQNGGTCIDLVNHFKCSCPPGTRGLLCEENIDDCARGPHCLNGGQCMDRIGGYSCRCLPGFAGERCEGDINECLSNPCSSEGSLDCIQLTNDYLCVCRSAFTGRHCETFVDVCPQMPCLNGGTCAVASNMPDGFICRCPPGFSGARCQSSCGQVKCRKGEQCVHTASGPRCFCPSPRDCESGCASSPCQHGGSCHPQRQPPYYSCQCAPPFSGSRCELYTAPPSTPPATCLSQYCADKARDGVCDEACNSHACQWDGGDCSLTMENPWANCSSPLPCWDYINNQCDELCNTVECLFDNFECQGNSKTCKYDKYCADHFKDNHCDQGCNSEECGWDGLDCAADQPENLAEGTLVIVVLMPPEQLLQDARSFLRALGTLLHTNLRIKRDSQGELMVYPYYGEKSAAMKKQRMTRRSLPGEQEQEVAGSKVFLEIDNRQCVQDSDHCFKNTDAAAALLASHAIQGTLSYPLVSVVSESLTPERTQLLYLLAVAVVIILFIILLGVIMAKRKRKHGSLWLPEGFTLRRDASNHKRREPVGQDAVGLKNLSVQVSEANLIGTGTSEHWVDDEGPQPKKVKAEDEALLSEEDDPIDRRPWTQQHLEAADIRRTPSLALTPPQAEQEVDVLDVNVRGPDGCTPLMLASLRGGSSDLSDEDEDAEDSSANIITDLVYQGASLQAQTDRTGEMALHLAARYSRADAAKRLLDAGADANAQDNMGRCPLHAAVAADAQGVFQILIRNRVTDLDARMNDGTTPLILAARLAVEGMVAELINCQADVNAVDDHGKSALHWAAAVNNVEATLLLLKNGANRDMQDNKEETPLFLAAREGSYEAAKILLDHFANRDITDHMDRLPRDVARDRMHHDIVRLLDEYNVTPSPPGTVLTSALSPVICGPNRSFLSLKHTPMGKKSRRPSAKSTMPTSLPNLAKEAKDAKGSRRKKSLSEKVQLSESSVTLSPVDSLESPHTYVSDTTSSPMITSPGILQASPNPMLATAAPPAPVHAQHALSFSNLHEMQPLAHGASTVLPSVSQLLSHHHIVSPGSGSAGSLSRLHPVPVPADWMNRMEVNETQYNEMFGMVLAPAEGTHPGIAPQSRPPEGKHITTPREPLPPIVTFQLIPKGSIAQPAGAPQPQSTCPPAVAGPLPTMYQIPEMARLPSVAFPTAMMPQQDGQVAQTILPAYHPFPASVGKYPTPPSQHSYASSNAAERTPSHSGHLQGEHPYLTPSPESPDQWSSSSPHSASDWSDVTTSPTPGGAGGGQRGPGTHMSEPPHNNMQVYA

[6] = molecular target: Pro-neuregulin-1, membrane-bound isoform (Homo sapiens) (UniProt Q02297); assay: NRG1 binders on small-molecule microarrays, primary screen, psychiatric disease protein project, biochemical, small-molecule microarray, fluorescence 635/667 (AID 1075); conditions: NRG1 binding, 635 nm fluorescence, higher = more signal;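 also: score combines 667 nm spot fluorescence with signal to noise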
Pro-neuregulin-1, membrane-bound isoform (Homo sapiens), sequence (Q02297 whole entry, looked up, the tested form may be a part, canonical isoform): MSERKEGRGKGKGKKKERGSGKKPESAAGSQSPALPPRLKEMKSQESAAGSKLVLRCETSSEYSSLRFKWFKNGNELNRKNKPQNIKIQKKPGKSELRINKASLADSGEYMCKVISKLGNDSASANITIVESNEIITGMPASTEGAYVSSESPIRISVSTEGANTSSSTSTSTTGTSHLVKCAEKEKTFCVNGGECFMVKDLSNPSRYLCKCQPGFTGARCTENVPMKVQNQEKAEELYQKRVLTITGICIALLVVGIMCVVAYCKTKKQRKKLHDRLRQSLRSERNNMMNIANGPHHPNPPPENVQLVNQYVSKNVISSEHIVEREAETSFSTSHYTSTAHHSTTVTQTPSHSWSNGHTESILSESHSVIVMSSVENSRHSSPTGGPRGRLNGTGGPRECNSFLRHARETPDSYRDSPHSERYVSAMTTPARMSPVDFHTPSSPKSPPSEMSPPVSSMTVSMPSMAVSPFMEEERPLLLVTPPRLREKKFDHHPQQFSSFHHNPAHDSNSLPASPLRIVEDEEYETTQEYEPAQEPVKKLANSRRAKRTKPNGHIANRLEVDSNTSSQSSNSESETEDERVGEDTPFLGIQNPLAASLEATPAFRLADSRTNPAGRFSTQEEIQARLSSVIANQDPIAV

[7] = tested on: Neuregulin-1 EGF-like domain; assay: binders of neuregulin-1 EGF-like domain, primary screen, biochemical, small-molecule microarray, 635 nm fluorescence (AID 1081); conditions: small-molecule microarray binding, higher = more signal;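 also: binding of the protein to compounds printed on small-molecule microarray slides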
[8] = FRG1 promoter luciferase signal modulators, primary screen, FRG1 inhibition for FSHD, cell-based, C2C12 myotubes, firefly/Renilla luciferase, luminescence (AID 1084); conditions: higher = more signal, called active from +8 up or from −8 down
[9] = binders of probe aFST on microarray, primary screen, stem cell growth factor project, biochemical, small-molecule microarray, fluorescence 635/667 (AID 1086); conditions: higher = more signal;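 also: score merges 667 nm fluorescence with signal-to-noise of each printed compound spot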
[10] = binders of probe aHhip on microarray, primary screen, stem cell growth factor project, biochemical, small-molecule microarray, fluorescence 635/667 (AID 1087); conditions: higher = more signal;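 also: score merges spot fluorescence at 667nm with spot signal to noise ratio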
[11] = tested on: PRMT1 (protein arginine N-methyltransferase 1); assay: PRMT1 binders on small-molecule microarrays, primary screen, biochemical, small-molecule microarray, 635 nm fluorescence (AID 1088); conditions: small-molecule microarray binding, higher = more signal;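 also: binding of Prmt1 protein to compounds spotted on small-molecule microarray slides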
[12] = yeast growth modulation, basal conditions, primary screen, YJM789 clinical isolate, OD600, 24 h (AID 1089);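 also: growth of clinical yeast isolate S. cerevisiae YJM 789 seeded 1000 cells per well; test concentration not given here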; conditions: S. cerevisiae YJM789 growth, higher = more signal, called active from +8 up or from −8 down
[13] = fission yeast growth modulation, primary screen, strain 972, OD600, 24 h, no modulator (AID 1090);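 also: basal condition with compound alone and no growth modifier present; test concentration not given here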; conditions: S. pombe 972 growth, higher = more signal, called active from +8 up or from −8 down
[14] = S. cerevisiae growth modulation with rapamycin, primary screen, strain BY4716, OD600, 96 h (AID 1091); conditions: higher = more signal, called active from +8 up or from −8 down; also: test concentration not given here
[15] = molecular target: Torsin-1A-interacting protein 2 (Homo sapiens) (UniProt Q8NFQ8); assay: LULL1 binders on small-molecule microarray, primary screen, cell lysate, human LULL1 lysate, 635/667 nm fluorescence (AID 1092); conditions: hLULL1 lysate binding, 635 nm fluorescence, higher = more signal;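 also: probe is lysate of COS7 cells overexpressing human LULL1; score merges per-feature 667 nm fluorescence with signal-to-noise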
Torsin-1A-interacting protein 2 (Homo sapiens), sequence (Q8NFQ8 whole entry, looked up): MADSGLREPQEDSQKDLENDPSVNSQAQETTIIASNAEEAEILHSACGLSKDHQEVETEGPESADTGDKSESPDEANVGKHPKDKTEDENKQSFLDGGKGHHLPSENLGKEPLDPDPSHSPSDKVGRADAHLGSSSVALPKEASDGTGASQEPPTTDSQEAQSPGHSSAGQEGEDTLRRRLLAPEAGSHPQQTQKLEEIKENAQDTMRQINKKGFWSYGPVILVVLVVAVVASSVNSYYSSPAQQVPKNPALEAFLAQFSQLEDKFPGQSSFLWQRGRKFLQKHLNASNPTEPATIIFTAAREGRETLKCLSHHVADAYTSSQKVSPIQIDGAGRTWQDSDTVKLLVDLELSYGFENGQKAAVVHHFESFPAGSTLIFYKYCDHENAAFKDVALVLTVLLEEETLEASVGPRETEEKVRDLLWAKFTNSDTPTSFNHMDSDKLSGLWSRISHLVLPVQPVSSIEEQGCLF

[16] = E. coli growth modulation, two-sided OD650, primary screen, E. coli filamentation project, strain DRC41, 24 h (AID 1093); conditions: OD650, 24 h, higher = more signal, called active from +8 up or from −8 down;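 also: MC1000 strain lacking acrAB efflux and sulA so SOS filamentation is blocked; test concentration not given here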
[17] = small-molecule microarray binders of probe aLefty2, primary screen, biochemical, biotinylated probe, 635/667 nm fluorescence (AID 1094); conditions: higher = more signal;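 also: score merges spot fluorescence near 667 nm with spot signal-to-noise ratio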
[18] = tested on: Noggin (protein binding on small-molecule microarray); assay: Noggin binders on small-molecule microarray, primary screen, biochemical, 635/667 nm fluorescence (AID 1095); conditions: 635 nm fluorescence, higher = more signal;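 also: score merges 667 nm feature fluorescence with signal to noise over triplicate slides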
[19] = molecular target: Neurogenic locus notch homolog protein 3 (Homo sapiens) (UniProt Q9UM47); assay: NOTCH3 binders on small-molecule microarray, primary screen, biochemical, 635/667 nm fluorescence (AID 1096); conditions: NOTCH3 binding, 635 nm fluorescence, higher = more signal
[20] = small-molecule microarray binders of probe aEGFR, primary screen, biochemical, biotinylated probe, 635/667 nm fluorescence (AID 1097); conditions: higher = more signal;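 also: probe is a biotinylated anti-EGFR antibody binding compounds printed on slides; score combines fluorescence near 667 nm and signal to noise of each spot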

Row | Compound | composite z-score [1] | composite z-score [2] | composite z-score [3] | composite z-score [4] | composite z-score [5] | composite z-score [6] | composite z-score [7] | z-score [8] | composite z-score [9] | composite z-score [10] | composite z-score [11] | z-score [12] | z-score [13] | z-score [14] | composite z-score [15] | z-score [16] | composite z-score [17] | composite z-score [18] | composite z-score [19] | composite z-score [20]
1 | O=C(CS)NCCCCCNC(=O)[C@H]1C[C@H]2C(=O)N3CCC[C@H]3C(=O)N2[C@H]1c1cccc(OCCO)c1 | 0.32 | 1.52 | -0.0718 | 0.564 | -0.0686 | 0.665 | 1.35 | 0.556 (inactive) | 0.442 | 0.0274 | 1.53 | 0.436 (inactive) | -0.723 (inactive) | -0.173 (inactive) | 2.7 | 0.146 (inactive) | 0.0124 | 1.76 | 1.1 | -0.0025
2 | CO[C@H]1O[C@H](CO)[C@@H](OC(=O)Nc2ccc3c(c2)OCO3)[C@H](OC(=O)Nc2ccccc2-c2ccccc2)[C@@H]1OC(=O)Nc1ccccc1-c1ccccc1 | 0.0442 | -0.029 | -0.0238 | 1.13 | 1.57 | 0.985 | 1.17 | 1.36 (inactive) | 0.626 | 0.151 | 1.54 | 2.12 (inactive) | 1.8 (inactive) | 0.91 (inactive) | 3.27 | 0.39 (inactive) | 0.0427 | 0.943 | 1.07 | -0.0179
3 | Cn1c(=O)n2n(c1=O)[C@H]1[C@H](O)[C@@H]3O[C@@H]3C(=NOC[C@@H](O)COCc3ccco3)[C@H]1CC2 | -0.319 | 0.614 | -0.0538 | 0.296 | 0.515 | -0.218 | 0.276 | -0.532 (inactive) | 0.0036 | 0.0373 | 0.188 | 0.0859 (inactive) | 0.171 (inactive) | -0.36 (inactive) | 0.14 | -0.0342 (inactive) | -0.171 | 0.426 | 0.775 | 0.0574
4 | Cc1ccc(S(=O)(=O)N[C@@H]2COC(=O)[C@H](C)COC(=O)CC=C[C@H]2C)cc1 | -0.618 | 0.133 | -0.121 | 0.305 | -0.0058 | -0.0185 | -0.228 | -0.564 (inactive) | -0.0468 | 0.176 | -0.365 | 1.4 (inactive) | 1.05 (inactive) | 1.2 (inactive) | -0.366 | -0.234 (inactive) | -0.18 | 0.984 | 0.566 | -0.215
5 | COc1ccc(O[C@H]2C=C[C@@H](c3ccccc3)O[C@@H]2COC(=O)CCC(C)=NO[C@@H](C)c2cc(-c3c(C)cc(C)cc3C)no2)cc1 | -0.0675 | -0.499 | -0.199 | -0.522 | -1.07 | -0.524 | -1.08 | 0.0014 (inactive) | -0.666 | -0.237 | -0.225 | -0.843 (inactive) | 1.09 (inactive) | -0.159 (inactive) | -0.687 | -0.312 (inactive) | -0.219 | -0.916 | -2.17 | -0.214
6 | COC(=O)C1=CCC(c2cccc(Cl)c2)O1 (stereo not given) | 0.005 | -0.0992 | -0.0901 | 0.0994 | -0.104 | 1.25 | 0.584 | -0.912 (inactive) | -0.0195 | 0.0749 | 0.0357 | -1.6 (inactive) | -1.54 (inactive) | 4.34 (inactive) | 1.82 | -0.215 (inactive) | -0.043 | -0.485 | -0.223 | -0.106
7 | C[C@H]1Cc2c(-c3ccccc3)nc3c(c2CO1)CN(CCOc1ccccc1)CC3 | -0.635 | 0.568 | -0.113 | 0.739 | 1.41 | 0.135 | 0.991 | 0.53 (inactive) | 0.307 | -0.0708 | 1.56 | -0.0387 (inactive) | -1.24 (inactive) | -0.142 (inactive) | 2.3 | 1.91 (inactive) | -0.161 | 0.472 | 1.12 | -0.0114
8 | COc1ccccc1CN1C(=O)c2ccccc2[C@@H](C(=O)NCC(F)(F)F)[C@@H]1c1ccc(CO)cc1 | -0.271 | 0.683 | -0.0829 | 0.0992 | 0.654 | 1.17 | 1.39 | -3 (inactive) | 0.19 | -0.0994 | 1.55 | 0.21 (inactive) | 0.74 (inactive) | -0.296 (inactive) | 2.37 | 1.49 (inactive) | -0.107 | 1.11 | 1.06 | -0.179
9 | CCCCc1nc2c(c3c1C[C@H](C)OC3)CN(CCC(C)C)CC2 | -0.578 | 0.252 | -0.0687 | 0.509 | 1.16 | 0.788 | 1.17 | 0.607 (inactive) | 0.295 | -0.199 | 1.49 | -0.147 (inactive) | -1.52 (inactive) | -1.07 (inactive) | 2 | 0.567 (inactive) | -0.114 | 0.582 | 1.11 | -0.0627
10 | COc1ccc(O[C@H]2C=C[C@@H](c3ccccc3)O[C@@H]2COC(=O)N2CCCCC2)cc1 | -0.0055 | 0.38 | -0.0493 | -0.479 | -0.701 | -0.578 | -0.77 | -0.216 (inactive) | -0.0007 | -0.171 | 0.38 | 0.523 (inactive) | -0.897 (inactive) | 0.156 (inactive) | -0.616 | 0.555 (inactive) | 0.0116 | 0.0935 | -1.08 | -0.0527
